In all, about 310,000 compounds went through this assay and about 2,200 (0.71%) showed an effect of 50% or more. Effects have a minus sign here. The sample holds strong results, similar compounds and a random draw of the others, so the mix is not that of the screen.

In the assay the target is human ether-à-go-go-related gene (hERG) potassium channel (human, UniProt Q12809). The experiment in a line: primary screen, population patch clamp on CHO cells stably expressing hERG; higher = less effect of the substance.
Chain of human ether-à-go-go-related gene (hERG) potassium channel (Q12809 whole entry, looked up): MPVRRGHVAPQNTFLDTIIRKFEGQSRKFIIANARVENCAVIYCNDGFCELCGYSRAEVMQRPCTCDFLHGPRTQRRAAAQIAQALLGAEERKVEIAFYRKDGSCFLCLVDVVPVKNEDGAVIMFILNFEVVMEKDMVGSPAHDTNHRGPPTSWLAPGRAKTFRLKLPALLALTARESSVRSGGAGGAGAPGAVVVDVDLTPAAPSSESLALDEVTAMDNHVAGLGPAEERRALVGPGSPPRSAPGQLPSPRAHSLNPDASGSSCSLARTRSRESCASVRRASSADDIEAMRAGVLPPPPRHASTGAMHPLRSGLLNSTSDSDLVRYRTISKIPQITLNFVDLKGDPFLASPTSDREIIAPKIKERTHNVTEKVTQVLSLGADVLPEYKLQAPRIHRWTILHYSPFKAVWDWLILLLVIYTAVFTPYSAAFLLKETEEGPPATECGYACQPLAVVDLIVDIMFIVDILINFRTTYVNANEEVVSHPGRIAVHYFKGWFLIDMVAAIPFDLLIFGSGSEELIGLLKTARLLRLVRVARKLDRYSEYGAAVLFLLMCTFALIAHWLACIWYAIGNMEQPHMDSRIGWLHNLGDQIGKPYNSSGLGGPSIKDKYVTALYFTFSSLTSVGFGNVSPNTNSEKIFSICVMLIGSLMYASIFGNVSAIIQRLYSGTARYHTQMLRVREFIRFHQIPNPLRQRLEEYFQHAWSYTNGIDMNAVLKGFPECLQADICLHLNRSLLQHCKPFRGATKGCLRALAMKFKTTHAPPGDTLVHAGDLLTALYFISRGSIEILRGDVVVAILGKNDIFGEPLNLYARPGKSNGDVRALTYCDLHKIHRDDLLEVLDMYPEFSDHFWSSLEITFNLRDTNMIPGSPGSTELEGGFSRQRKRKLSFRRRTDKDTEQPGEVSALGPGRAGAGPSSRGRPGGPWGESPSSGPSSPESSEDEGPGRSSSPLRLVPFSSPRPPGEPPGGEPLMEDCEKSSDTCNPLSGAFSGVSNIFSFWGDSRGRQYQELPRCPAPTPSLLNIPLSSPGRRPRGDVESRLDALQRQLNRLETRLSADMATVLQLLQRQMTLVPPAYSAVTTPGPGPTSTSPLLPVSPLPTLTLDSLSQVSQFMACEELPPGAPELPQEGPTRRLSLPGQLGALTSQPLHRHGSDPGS
As for `NC(=O)c1nsc(C(=O)N(CC(=O)NCc2ccco2)c2ccccc2F)c1N`, the “hERG current change (%, negative = inhibition) at 1uM” value is 1.03%. Under `Fc1ccc(NC(=S)N2CCN(C/C=C/c3ccccc3)CC2)c(F)c1` stands 13%. For `Cc1c(C(=O)O)c(-c2ccccc2)nn1-c1ccccc1`, the “hERG current change (%, negative = inhibition) at 1uM” value is on record as 10.8%. Turning to `COc1ccc2[nH]cc(C(O)CN3CCC(C(N)=O)CC3)c2c1` (stereo not drawn), the “hERG current change (%, negative = inhibition) at 1uM” value was 11.1%. As for `CSc1nc2ccccc2cc1/C=C(\C#N)c1ccccc1`, the “hERG current change (%, negative = inhibition) at 1uM” value amounted to 9.25%. For `COc1ccc(NC(=O)NCCCCc2ccccc2)cc1`, the “hERG current change (%, negative = inhibition) at 1uM” value is given as 6.14%. Then `CCCN(CC(=O)Nc1cc(C)on1)S(=O)(=O)c1cccc(C(F)(F)F)c1`, with 11.3%; and `CC(C)(C)NC(=O)c1c(F)c(F)c(F)c(F)c1F`, with 4.34%. Then `O=C(O)c1ccc(CSc2nnnn2-c2ccc(F)cc2)cc1`, with 6.99%; and `O=C(Nc1ccc2c(c1)OCO2)C1CCN(C(=O)c2ccc([N+](=O)[O-])cc2)CC1`, with -74.6%; and `O=C(CN1CCN(C(=O)C2CC2)CC1)Nc1cc(C(F)(F)F)cc(C(F)(F)F)c1`, with -5.9%. Then `CCOc1ccc(NC(=O)CN2CCN(CC(=O)Nc3ccc4c(c3)OCO4)CC2)cc1`, with -80.9%. Turning to `CCOC(=O)C1CCN(Cc2cn[nH]c2-c2ccccc2)CC1.O=C(O)C(=O)O`, the “hERG current change (%, negative = inhibition) at 1uM” value is on record as 14.2%. Under `CCCCN(C(=O)c1ccc(Cl)cc1)C1CC2CCC(C1)N2C.Cl` (stereo not drawn) stands -15.6%. On to `Cc1nc2ccc([N+](=O)[O-])cc2c(=O)n1Cc1ccc(Cl)cc1`, for which the “hERG current change (%, negative = inhibition) at 1uM” value is listed as 10.5%. Under `COc1cc(C(=O)N/N=C/c2ccc(OC)c(CN3CCN(c4ccc(F)cc4)CC3)c2)ccc1O` stands -52.4%.

For the compound `Cc1ccc(NS(=O)(=O)c2cccs2)cc1S(=O)(=O)N1CCCCCC1`, the “hERG current change (%, negative = inhibition) at 1uM” value was 16.5%. `COc1ccc(-c2nc(-c3cccs3)c(-c3cccs3)[nH]2)cc1OC`: the “hERG current change (%, negative = inhibition) at 1uM” value is 20.3%. As for `Cc1ccc(C(=O)N/C(=C\c2cccs2)C(=O)NCCCn2ccnc2)cc1`, the “hERG current change (%, negative = inhibition) at 1uM” value is -66%. Then `O=c1cc(CN2CCN(C/C=C/c3ccccc3)CC2)c2cc(O)c(-c3ccccc3)cc2o1`, with 12.8%; and `O=C(C1CCCN1S(=O)(=O)c1cccc2nsnc12)N1CCN(c2ccccc2)CC1` (stereo not drawn), with -1.72%; and `O=C(c1ccc2nsnc2c1)N1CCN(c2ccc([N+](=O)[O-])cc2)CC1`, with -57.4%. Then `CC1CCN(CCCOc2ccc(OCc3ccccc3)cc2)CC1.O=C(O)C(=O)O`, with -14.1%; and `COc1ccc(-n2c(Cc3cccn3C)nnc2SCC(=O)Nc2cccc(NC(C)=O)c2)cc1`, with 3.64%. Regarding `COc1cccc(CN2CCC(C(=O)N3CCN(c4ccccc4F)CC3)CC2)c1`, the “hERG current change (%, negative = inhibition) at 1uM” value turned out to be -20.8%.

As to `Cc1cc(C)cc(-c2nnc(SCC(=O)c3ccc4c(c3)OCCO4)o2)c1`, the “hERG current change (%, negative = inhibition) at 1uM” value was determined as 16%.

On to `CN(C)S(=O)(=O)c1ccc(N2CCCC2)c(C(=O)N2CCN(c3ccc([N+](=O)[O-])cc3)CC2)c1`, for which the “hERG current change (%, negative = inhibition) at 1uM” value was -84%.

In the case of `Cc1ccc2cc(CN(CCN3CCCC3)C(=O)Nc3ccc(F)cc3)c(=O)[nH]c2c1C`, the “hERG current change (%, negative = inhibition) at 1uM” value was -8.93%.

Regarding `Cc1ccc(-n2ncc3c2CC(C)(C)CC3NC(=O)c2ccncc2)cc1` (stereo not drawn), the “hERG current change (%, negative = inhibition) at 1uM” value is -48.8%.

Regarding `COc1cc2cc(CN(CCN3CCCC3)C(=O)Nc3ccc(F)cc3)c(=O)[nH]c2cc1OC`, the “hERG current change (%, negative = inhibition) at 1uM” value turned out to be 3.06%. Under `COc1ccc(OC)c(C2CC(=O)NC(SC)=C2C#N)c1` (stereo not drawn) stands 7.92%; under `Cc1ccc(Cn2c(SCCN3CCOCC3)nc3c2c(=O)n(C)c(=O)n3C)cc1`, -6.9%. Under `Cc1ccccc1OCCC(=O)Nc1ccc(S(=O)(=O)N(C)C2CCN(C)CC2)cc1` stands 20.4%. Then `C[C@]12CCC3C(CCC4=C/C(=N/OCC(=O)NC(CCC(=O)O)C(=O)O)CC[C@@]43C)C1CCC2O` (stereo partly drawn), with 10.5%.

With `COc1ccc(COC(=O)C2=C(C)NC(=O)NC2c2ccc(OC)c(OC)c2)cc1` (stereo not drawn), the “hERG current change (%, negative = inhibition) at 1uM” value is given as 12.4%. Then `COc1ccc(OC)c(NC(=O)NC2CCCCCCC2)c1`, with 9.24%; and `CNC(=O)CC1C(=O)N(c2ccc(Cl)cc2)C(=S)N1CCc1ccc(OC)c(OC)c1` (stereo not drawn), with 10.1%; and `O=C(Cn1ncc2c1-c1ccccc1OC2)N1CCN(Cc2ccccc2)CC1`, with -58%. Under `COc1cc(O)c(C(CCN2CCCC(C)C2)c2ccc3c(c2)OCO3)c(OC)c1` (stereo not drawn) stands -84.1%; under `CCn1c(SCC(N)=O)nnc1-c1ccc(OC)c(OC)c1`, 19.4%.

Take `Cc1ccc(C(=O)N/C(=C\c2ccco2)C(=O)NCCCn2ccnc2)cc1C`: the “hERG current change (%, negative = inhibition) at 1uM” value was -15.7%. As to `CCOC(=O)c1nnn(-c2nonc2N)c1-c1ccc(F)cc1`, the “hERG current change (%, negative = inhibition) at 1uM” value is reported as 13.5%. Then `COc1ccc(OCc2cc(C(=O)NCC(C)(C)N3CCOCC3)no2)c(Cl)c1`, with 0.582%.

For the compound `Cn1c(Cn2nnc(-c3ccccc3)n2)nnc1SCc1ccccc1Cl`, the “hERG current change (%, negative = inhibition) at 1uM” value stood at 5.26%.

For `FC(F)Oc1ccc(-n2cc(-c3ccc(Cl)cc3)[n+]3c2CCCCC3)cc1.[Br-]`, the “hERG current change (%, negative = inhibition) at 1uM” value is given as -45.2%. Take `COc1ccccc1C1CCN(Cc2ccc(Cl)c(Cl)c2)CC1`: the “hERG current change (%, negative = inhibition) at 1uM” value was 10.4%. Then `COc1ccccc1C(=O)Nc1c2c(nn1-c1cccc(C)c1C)CS(=O)C2` (stereo not drawn), with -3.22%; and `CC(C)CN(C(=O)COC(=O)c1cnc(Cl)c(Cl)c1)c1c(N)n(Cc2ccccc2)c(=O)[nH]c1=O`, with 8.68%.

Values taken from PMC4336329 (PLoS ONE, 2015).
